Experimental findings from PubChem BioAssay AID485314 (National Center for Advancing Translational Sciences (NCATS), 2010) are described below.

In all, about 340,000 compounds went through this assay and about 4,500 (1.3%) were called active. Entries that show only a call come without a potency. Roughly 5% stayed inconclusive and do not appear here. This is one part of a sample in which actives are shown more often than they occur. Calls follow the shape of the dose curve; as a rule, active = well fitted inhibition curve with a large enough effect; inconclusive = small, poorly fitted or top-dose-only effect, or another doubt; inactive = no such curve, though single readings can be large or run the other way.
Potency is read from the fitted curve at half-maximal effect.

The target of the test is DNA polymerase beta (Homo sapiens) (UniProt P06746). Put plainly: qHTS Assay for Inhibitors of DNA Polymerase Beta. The conditions noted are these: Pol beta primer extension/strand displacement, fluorescence kinetic; series mostly up to 114 µM. The procedure, abridged: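 Pol beta (10 nM) and compounds were preincubated 15 min at room temperature, then 50 nM substrate (final) started primer extension/strand displacement. Reads were taken at 0 and 10 min; concentration-response data were fitted to a four-parameter Hill equation.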
In general terms: Quantitative high-throughput screening tests each substance at several concentrations.
Regarding `Clc1ccccc1CSc1nncn2c1cc1occc12`, the Potency result was “inactive”. With `O=[N+]([O-])c1cc(-c2nc(-c3ccccc3)no2)ccc1NCc1ccco1`, the Potency result was “inactive”. Then `O=S(=O)(NCC(c1ccccc1)N1CCc2ccccc21)c1ccccc1` (configuration not stated), with “inactive”. Regarding `COc1cccc(OCc2cc(/C=N/NC(=O)c3nc(Cl)c(Cl)c(N)c3Cl)ccc2OC)c1`, the Potency entry is “inactive”. Then `COc1cccc2c(C)c(C(=O)O)[nH]c12`, with 50.1 µM (active); and `Fc1ccc(Nc2nc(SCc3ccccc3Cl)nc3ccccc23)cc1`, with “inactive”; and `CCOc1cccc2cc(-c3cn4c(n3)sc3cc(C)ccc34)c(=O)oc12`, with “inactive”. In the case of `Cc1cccc(CCNC(=O)c2ccc3c(c2)nc2n3CCC(C)C2)c1` (configuration not stated), the Potency entry is “inactive”. Then `COc1ccc(OCC(=O)Nc2nnc(-c3ccco3)s2)cc1`, with 17.8 µM (active).

Regarding `O=C(Cc1ccc(S(=O)(=O)N2CCCC2)s1)NC1CCCCCC1`, the Potency was 31.6 µM (active). The entry for `Cc1ccccc1C(=O)Nc1nnc(S(=O)(=O)N(C)c2ccc(Cl)cc2)s1` is “inactive”; for `COc1ccc(-c2c(C)c3ccc(O)c(CN4CCN(C)CC4)c3oc2=O)cc1OC` it is “inactive”.

In the case of `O=C(N/N=C/c1ccccn1)c1cccc(NC(=O)c2ccc(Cl)cc2)c1`, the Potency result was “inactive”. Then `CS(=O)(=O)c1ccc2c(c1)SC1=NC(=O)/C(=C/c3ccco3)C(=N)N12`, with 31.6 µM (active). The entry for `CCCCN(CCCNC(=O)c1cc(Nc2ccccc2OC)nc2ccccc12)c1ccccc1` is “inactive”; for `CCOC(=O)CCc1c(C)c2ccc(OCc3nn[nH]n3)c(C)c2oc1=O` it is “inactive”; for `CC1=CCC2C(=O)N(c3cccc(C(=O)NC(C)c4ccccc4)c3)C(=O)C2C1` (configuration not stated) it is 39.8 µM (active). On to `O=C(CSc1nccn1-c1ccc(F)cc1)Nc1cccc2ccccc12`, for which the Potency result was “inactive”.

For the molecule `Cc1c(CCC(=O)O)c(=O)oc2cc(OCc3ccc(Br)cc3)ccc12`, the Potency result was “inactive”. The entry for `COc1cc(C(=O)NCCS(=O)(=O)N2CCN(c3ccccc3)CC2)cc(OC)c1OC` is “inactive”. With `Cc1ccc(C)c(N2CCN(C(=O)Cn3nc(C)c4sc5ccccc5c4c3=O)CC2)c1`, the Potency result was “inactive”. `Cc1cc(C)c(-c2n[nH]c3c2C(c2ccccc2F)N(CCO)C3=O)c(O)c1` (configuration not stated): the Potency entry is “inactive”. In the case of `Nc1[nH]c(=S)nc2nc(-c3ccccc3)c(-c3ccccc3)nc12`, the Potency was 22.4 µM (active).

Turning to `CCN(CC)S(=O)(=O)c1nnc(NC(=O)COc2ccccc2Cl)s1`, the Potency entry is “inactive”. The entry for `O=C(CCc1ccccc1)NCCc1cccs1` is “inactive”; for `COc1cccc(Cn2c(SCc3ccc(C(=O)N4CCC(C)CC4)cc3)nc3ccncc32)c1` it is “inactive”; for `Cc1nnc(NC(=O)/C=C/c2ccco2)s1` it is 31.6 µM (active). The entry for `O=C(c1cc2cc(Br)cc(Br)c2oc1=O)N1CCOCC1` is “inactive”; for `CCOc1ccc(Nc2ncnc3scc(-c4ccc(OC)cc4)c23)cc1` it is “inactive”. The entry for `Cc1cccc(-n2c(C)cc(/C=N\NC(=O)c3cccs3)c2C)c1` is “inactive”; for `CC1=Nc2cc(C(=O)NCc3ccc(C)cc3)ccc2Sc2ccc(Cl)cc21` it is “inactive”. Take `CCC(C)(C)n1nnnc1C(c1ccc(OC)c(OC)c1)N1CCN(C(=O)c2ccco2)CC1` (configuration not stated): the Potency entry was “inactive”.

In the case of `CCn1cc(C(=O)NCc2ccccc2)c(=O)c2cc(S(=O)(=O)N3CCCCC3)ccc21`, the Potency entry is “inactive”. Then `O=C(Nc1nnc(C2CC(=O)N(c3ccc(Cl)cc3)C2)s1)c1ccco1` (configuration not stated), with “inactive”. Then `Cc1cccc(N2CCN(C(=O)CCSCc3ccccc3F)CC2)c1C`, with “inactive”; and `O=C(CSC(=S)N1CCOCC1)c1cc(Br)cc(Br)c1O`, with 31.6 µM (active); and `CCOc1cccc(NC(=O)CSc2ncc(-c3ccc(Cl)cc3)[nH]2)c1`, with “inactive”. The entry for `COc1ccc2c(c1)Cc1sc(NC(=O)c3ccccc3Br)nc1-2` is “inactive”; for `O=C(CN1CCN(S(=O)(=O)/C=C/c2ccccc2)CC1)NC(=O)NCc1ccco1` it is 25.1 µM (active). `COc1ccccc1CNc1ccc(-c2nc(-c3ccccc3C)no2)cc1[N+](=O)[O-]`: the Potency result was “inactive”. For `COc1cccc(CNS(=O)(=O)c2ccc3c(c2)CC(C)N3C(C)=O)c1` (configuration not stated), the Potency result was “inactive”. As for `CCOc1ccc(Nc2nc3c(S(=O)(=O)c4cccc(Cl)c4)nnn3c3ccsc23)cc1`, the Potency entry is “inactive”. Then `COc1ccc(S(=O)(=O)/N=C2\C=C(NS(=O)(=O)c3ccccc3)C(=O)c3ccccc32)cc1`, with 79.4 µM (active); and `COC(=O)c1ccccc1NS(=O)(=O)c1ccc2c(c1)CCCN2C(C)=O`, with “inactive”. For the molecule `CC(C)C(c1nnnn1C1CCCCC1)N1CCN(C(=O)c2ccco2)CC1` (configuration not stated), the Potency result is “inactive”. `O=C(Nc1nnc(Cc2ccccc2)s1)c1cnccn1`: the Potency entry was “inactive”. Then `CCCCOc1ccc(CN2C(=O)C(=O)c3cc(Br)cc(C)c32)cc1OC`, with “inactive”; and `CC(C)(C)C1CCC(=NNC(=O)c2cc(-c3ccccc3)n[nH]2)CC1` (configuration not stated), with “inactive”; and `C1=C(N2CCOCC2)/C(=C/c2nc3ccccc3[nH]2)CC1`, with 20 µM (active). Then `CCn1c2c(c(=O)n3ncc(C(=O)N4CCN(c5ccccc5)CC4)c13)CN(Cc1ccc(OC)cc1)CC2`, with “inactive”; and `Cc1cc(C)c2nc3nc(C)cc(C)c3c(N)c2c1`, with 39.8 µM (active); and `Oc1c(C(c2ccccc2Cl)N2CCOCC2)sc2nc(-c3ccco3)nn12` (configuration not stated), with “inactive”.

For `O=c1oc(-c2ccco2)nc2sc3c(c12)CCCCC3`, the Potency result was “inactive”.

On to `O=C(NCc1ccccc1Cl)c1cccn1-c1nnc(N2CCCCC2)s1`, for which the Potency result was “inactive”. Then `CCOCCn1c(-c2ccccc2)nc2ccccc21`, with “inactive”; and `O=C(NCc1ccco1)c1nc2ncccn2n1`, with “inactive”; and `CCCOc1ccc(C2c3c(-c4ccccc4O)n[nH]c3C(=O)N2Cc2cccnc2)cc1` (configuration not stated), with “inactive”. As for `O=C(CSc1nccn1Cc1ccc(F)cc1)NCc1ccccc1`, the Potency result is “inactive”.

With `O=C(CCS(=O)(=O)c1ccc(Br)cc1)NCCc1ccc(Cl)cc1`, the Potency is 39.8 µM (active). The entry for `COc1ccc(OCC(=O)Nc2ccc(NC(=O)c3ccco3)c(C)c2)cc1` is “inactive”.

`COc1cccc(NC(=O)CSc2cc(=O)n(C)c3ccc(Cl)cc23)c1`: the Potency entry is “inactive”. For the molecule `O=C1CSC(=S)N1/N=C/c1ccc(O)c([N+](=O)[O-])c1`, the Potency is 17.8 µM (active). For the molecule `CC(=O)c1ccc(NC(=O)CCc2nc(-c3ccc(C)cc3)no2)cc1`, the Potency entry is “inactive”.

`COc1ccc2nc(SCc3ccccc3)nc(C)c2c1`: the Potency entry was “inactive”. As to `CC(C)Oc1ccc(/C=C(\NC(=O)/C=C/c2ccco2)C(=O)NCCc2nc3ccccc3[nH]2)cc1`, the Potency entry was “inactive”. The entry for `Cc1cc(C)c(/C=C/c2onc(C)c2S(=O)(=O)N2CCC(C(=O)Nc3ccc(Cl)cc3C)CC2)c(C)c1` is “inactive”; for `O=C1CCCC(O)=C1N=Nc1ccc2ncsc2c1` it is 35.5 µM (active).

`COc1cccc(C(=O)NC2=NC(c3ccc(N(C)C)cc3)CC(=O)N2)c1` (configuration not stated): the Potency result was “inactive”. The entry for `CCC(C)Nc1oc(-c2ccc(COc3ccc(Cl)cc3)o2)nc1C#N` (configuration not stated) is “inactive”; for `c1ccc(CSc2nnc(-c3ccco3)c(-c3ccco3)n2)cc1` it is 7.94 µM (active). Then `Cc1cc2c(cc3c(SCc4cccc(Cl)c4)nnc(C)n32)o1`, with “inactive”; and `NC(=O)CCN1CCN(S(=O)(=O)/C=C/c2ccccc2)CC1`, with “inactive”. Then `CCc1c(C)nc2cc(-c3cccs3)[nH]n2c1=O`, with “inactive”; and `CN(C)CCCn1c(-c2ccc(Cl)cc2)csc1=Nc1ccccc1`, with “inactive”. In the case of `O=C(O)c1ccc2c(c1)C(=O)N(NC(=O)c1ccc(O)cc1)C2=O`, the Potency entry was “inactive”. Take `O=C(Nc1nnc(Cc2ccc(Cl)cc2)s1)c1ccncc1`: the Potency entry was “inactive”. The entry for `CC(C)(C)OC(=O)N1CCC(c2c(C(=O)Nc3ccc4c(c3)OCO4)cnn2-c2ccccc2)CC1` is “inactive”. The entry for `CC1(C)N=C(SCc2ccccc2Cl)c2ccccc2N1` is “inactive”. Take `COc1ccccc1-c1noc(-c2ccc(NCc3ccccc3)c([N+](=O)[O-])c2)n1`: the Potency entry was “inactive”. The entry for `Cc1ccc(C(=O)NNc2ncnc3ccccc23)cc1` is “inactive”; for `CCN(CCCNC(=O)CSc1cc(=O)n(C)c2cc(Cl)ccc12)c1cccc(C)c1` it is “inactive”; for `Cc1cccc(-n2ccnc2SCC(=O)Nc2cc(C(F)(F)F)ccc2Cl)c1` it is “inactive”. The figure for `Clc1ccc(CSc2nncn3c2cc2occc23)cc1` is 31.6 µM (active); for `COc1ccc(-c2noc(CSc3nnc(-c4ccccc4)n3-c3ccc(F)cc3)n2)c(OC)c1` it is “inactive”; for `CC(C)C(=O)Nc1nc2c(s1)CC(C(C)(C)C)CC2` (configuration not stated) it is “inactive”. Then `COc1ccc(-c2cc(=O)c3c(O)cc(O[C@@H]4O[C@H](CO[C@@H]5O[C@@H](C)[C@H](O)[C@@H](O)[C@H]5O)[C@@H](O)[C@H](O)[C@H]4O)cc3o2)cc1O`, with 25.1 µM (active); and `CCNC(=S)N1CCC(c2nc3cc(C)c(C)cc3[nH]2)CC1`, with “inactive”; and `CCC(=O)Nc1ccc2nn(-c3ccc(F)cc3)nc2c1`, with “inactive”.

Take `Cc1ccc(-c2cnc(NCc3ccc(C(C)C)cc3)n2C)cc1`: the Potency result is “inactive”. `O=C(NCc1ccccc1Cl)C1=Cc2cc(Br)ccc2OC1`: the Potency entry is “inactive”. With `CCC1=Nc2cc(C(=O)NCC(C)c3ccccc3)ccc2Sc2ccc(C)cc21` (configuration not stated), the Potency result was “inactive”. Take `CCC(CC)c1nnc(NC(=O)/C=C/c2ccco2)s1`: the Potency entry is “inactive”.

For `Oc1c(C(c2ccc(F)cc2)N2CCN(Cc3ccccc3)CC2)sc2nc(-c3ccco3)nn12` (configuration not stated), the Potency result is “inactive”. As to `COc1ccc(C2=NC(c3ccncc3)=Nc3ccc(Br)cc3N2)cc1`, the Potency result is “inactive”. On to `O=C(NCc1ccco1)c1cccn2c(=O)c3c4c(sc3nc12)CCCC4`, for which the Potency is 50.1 µM (active). The entry for `CCCCOC(=O)CSc1ncnc2sc3c(c12)CCC(C)C3` (configuration not stated) is “inactive”; for `CCOC(=O)c1ccc(N2C(=O)c3n[nH]c(C)c3C2c2ccc(O)c(OC)c2)cc1` (configuration not stated) it is “inactive”; for `CCC(c1nnnn1C1CCCC1)N1CCN(C(=O)c2ccco2)CC1` (configuration not stated) it is 44.7 µM (active). The figure for `CC(C)(C)C1C/C(=C/c2ccco2)C(=O)/C(=C/c2ccco2)C1` (configuration not stated) is 10 µM (active); for `CC(=C/c1ccccc1)/C=N/NC(=O)c1cc(C)oc1C` it is “inactive”; for `COc1ccc(/C=C/C(=O)c2ccc(NS(=O)(=O)c3ccc(C)cc3)cc2)cc1O` it is “inactive”. Then `COc1cccc(NC(=O)Nc2ccc3c(c2)N(C)C(=O)c2ccccc2S3)c1`, with “inactive”.
